This note sets out measurements from the supplement of paper PMC6555819.

The subject of the first assay is RARa:RXR (NR concentration 270 nM, RXRa partner concentration 90 nM). Kind of assay: PBM binding z-score (relative to random genomic background probes); higher = stronger binding; sequences stand for … in GC…GCGATTGACAGCGTAGAATGAAGG
The procedure, abridged:
(§1)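 Binding z-scores take random background probes as their reference. They come from custom Agilent 4×180K protein-binding microarrays incubated 1 h with ligand-free nuclear receptor dimers, with antibodies against each partner (one per run) detecting binding. Scanned fluorescence was regression-normalized.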
Consider ATCGCAAGGTCGACGAGGTGAGTATACACCGTTT, for which the PBM binding z-score stood at 2.55.

Consider GCTAGTTGGTCAGTAAAAGGTCACACCCCGGTCG, for which the PBM binding z-score was determined as 5.06.

In turn, ACTAGAAGGCCAAGTTTGGGTCACTCAAACAAAG showed a PBM binding z-score of 2.15.

In the case of TATACAGGGTCAAAGTCCAGAGTACGAATGTCGA, the PBM binding z-score was found to be 5.3.

Turning to GCTGCTAGGTCAGGTTGATCAGCTAACGGGTACG, the PBM binding z-score was 0.656.

For TCATATGGGTAATACAGGTGAAAGTCGGCATCTA, the PBM binding z-score amounted to 0.653.

As to ACTAGCAGGTCAAGTTTGGGTCACTCAAACAAAG, the PBM binding z-score is 5.89.

Take TCTATTAGTTGAAGGCCAACCGACGAGTCCGTTT: the PBM binding z-score was determined as 0.79.

Take TTACCAAGGTGAAAGGTTGTTGATGCACGCCTTG: the PBM binding z-score came to 2.32.

On to CGAACTCGGTCATCCAGGACAGTGAATACATTGA, for which the PBM binding z-score came to 0.856.

Sequence TCATAGAGGTAAAAGGTGAAAGTCGGTGTGGTAA returned a PBM binding z-score of 3.86.

Consider TTACCAAGGTGAGCTGAGGTCGTTGAACCAACTC, for which the PBM binding z-score stood at 2.19.

The sequence TAGCCTAGGTCATTGGGCCAGTATCGTACGCATC came in with a PBM binding z-score of 2.39.

AGAACTAGGGCAATGAGTTGATAGCACGGGTGGC gave a PBM binding z-score of 0.000604.

As to CCTACTGGACCATTCAGAGGTCATTGATCATATG, the PBM binding z-score stood at 4.69.

On to CGTCCAAGGTCAAAGGACAGTGAAGAGATGACGG, for which the PBM binding z-score was 4.39.

CGTCAAAGATCAACTAAGGTAACGTAAAGCACGC yielded a PBM binding z-score of 1.52.

TAGCCTAGGTCATGTGCCAGTATACCACGCGAAC came in with a PBM binding z-score of 2.34.

Consider TCATATAGGTAAACGCTAGGTGAAAGTCCGATCT, for which the PBM binding z-score is 1.13.

Regarding CCGACTGGGGCATAAGGATACCATAAGCCAGCCC, the PBM binding z-score was -0.463.

AATACAGGGTCATTGTAGGCCAGAGTACGCACAG displayed a PBM binding z-score of 4.54.

ATAGAAAGGTCGAGGTGAGTATAGAGAAAGGGAA gave a PBM binding z-score of 3.6.

Regarding ATCTCTAGGTCAAGATAGTTCAGTGAATGCAAAT, the PBM binding z-score is 3.29.

In turn, ATACCAAGGTGATCGTGAAGTCGTTGATACTAAC displayed a PBM binding z-score of 0.548.

AACTCTAGGTAACCAAGTTCAGTGAATGCCGAAC gave a PBM binding z-score of 0.617.

The sequence CCTGCTAGGTCACGGTCAGCTAATCTACAGTATG came in with a PBM binding z-score of 3.24.

As to ATATGTAGGTTATGGGTCATTCAGGTTGGTTCGC, the PBM binding z-score stood at 3.63.

In the case of TTATCAAGGTGAGCTGAGGTCGTTGATCCAACTC, the PBM binding z-score was 1.99.

As to ATCTCTAGGTAAGGTTCAGTGAAAGATCGATAGA, the PBM binding z-score stood at 1.21.

Take TGAATGAGGTTAAAGATCTGGGAACGTGGCGTCG: the PBM binding z-score is 1.8.

The sequence CGTCAAAGTACAACTAAGGTAACGTAAAGCACGC displayed a PBM binding z-score of 2.1.

The sequence CAAACTAGGTCAGAACAGGACAGTGAAGGATGAT showed a PBM binding z-score of 1.32.

GTACCAAGGTGAATAGGGCGTTGATGAGTAGGCG came in with a PBM binding z-score of 0.434.

With AGAATGATGTTATACGTAGATCAGGGAAGAAAGT, the PBM binding z-score is -0.276.

For the sequence CCTCGGAGGGCAACAGGAGGTCAGAGCTGCCAGA, the PBM binding z-score stood at 3.63.

Sequence CCAGCCAGGTGAAAGGTAACTCAGTCTGGTACGC gave a PBM binding z-score of 1.32.

For the sequence CTAGAAAGGTCGTGCTCAGGTGAGTATACCAAAC, the PBM binding z-score stood at 4.02.

For ATATGTAGGTTACATCCGGGTCATTCAGGCTATG, the PBM binding z-score worked out at 3.64.

For the sequence CCTAGCAGGCCAATTTGGGTCACTCAAGGCTTGA, the PBM binding z-score came out at 1.52.

CCTGCTAGGTCATGGTCAGATAATCTACAGTATG registered a PBM binding z-score of 2.59.

The next assay concerns RARa homodimer (NR concentration 270 nM). The description is as above. The procedure, abridged:
as §1
Take ATCGCAAGGTCGACGAGGTGAGTATACACCGTTT: the PBM binding z-score was -0.403.

GCTAGTTGGTCAGTAAAAGGTCACACCCCGGTCG registered a PBM binding z-score of 0.952.

The sequence ACTAGAAGGCCAAGTTTGGGTCACTCAAACAAAG came in with a PBM binding z-score of -0.267.

TATACAGGGTCAAAGTCCAGAGTACGAATGTCGA: the PBM binding z-score is 2.

The sequence GCTGCTAGGTCAGGTTGATCAGCTAACGGGTACG gave a PBM binding z-score of -0.919.

TCATATGGGTAATACAGGTGAAAGTCGGCATCTA registered a PBM binding z-score of 0.182.

With ACTAGCAGGTCAAGTTTGGGTCACTCAAACAAAG, the PBM binding z-score turned out to be 0.164.

For the sequence TCTATTAGTTGAAGGCCAACCGACGAGTCCGTTT, the PBM binding z-score came out at 1.21.

As to TTACCAAGGTGAAAGGTTGTTGATGCACGCCTTG, the PBM binding z-score amounted to 0.397.

Consider CGAACTCGGTCATCCAGGACAGTGAATACATTGA, for which the PBM binding z-score is 0.205.

TCATAGAGGTAAAAGGTGAAAGTCGGTGTGGTAA gave a PBM binding z-score of 0.918.

TTACCAAGGTGAGCTGAGGTCGTTGAACCAACTC: the PBM binding z-score was -0.877.

With TAGCCTAGGTCATTGGGCCAGTATCGTACGCATC, the PBM binding z-score is 0.0894.

On to AGAACTAGGGCAATGAGTTGATAGCACGGGTGGC, for which the PBM binding z-score came out at 0.238.

On to CCTACTGGACCATTCAGAGGTCATTGATCATATG, for which the PBM binding z-score is 1.66.

Sequence CGTCCAAGGTCAAAGGACAGTGAAGAGATGACGG showed a PBM binding z-score of 0.706.

As for CGTCAAAGATCAACTAAGGTAACGTAAAGCACGC, the PBM binding z-score is 0.595.

With TAGCCTAGGTCATGTGCCAGTATACCACGCGAAC, the PBM binding z-score was -0.178.

Sequence TCATATAGGTAAACGCTAGGTGAAAGTCCGATCT registered a PBM binding z-score of 0.619.

In turn, CCGACTGGGGCATAAGGATACCATAAGCCAGCCC came in with a PBM binding z-score of 0.0261.

With AATACAGGGTCATTGTAGGCCAGAGTACGCACAG, the PBM binding z-score was determined as 0.607.

Sequence ATAGAAAGGTCGAGGTGAGTATAGAGAAAGGGAA yielded a PBM binding z-score of 1.71.

ATCTCTAGGTCAAGATAGTTCAGTGAATGCAAAT yielded a PBM binding z-score of 1.32.

In the case of ATACCAAGGTGATCGTGAAGTCGTTGATACTAAC, the PBM binding z-score was determined as 0.427.

Turning to AACTCTAGGTAACCAAGTTCAGTGAATGCCGAAC, the PBM binding z-score turned out to be 0.354.

In turn, CCTGCTAGGTCACGGTCAGCTAATCTACAGTATG showed a PBM binding z-score of 1.67.

Regarding ATATGTAGGTTATGGGTCATTCAGGTTGGTTCGC, the PBM binding z-score is 2.31.

TTATCAAGGTGAGCTGAGGTCGTTGATCCAACTC: the PBM binding z-score was -0.272.

On to ATCTCTAGGTAAGGTTCAGTGAAAGATCGATAGA, for which the PBM binding z-score is 1.79.

TGAATGAGGTTAAAGATCTGGGAACGTGGCGTCG registered a PBM binding z-score of -0.239.

In turn, CGTCAAAGTACAACTAAGGTAACGTAAAGCACGC came in with a PBM binding z-score of 0.546.

The sequence CAAACTAGGTCAGAACAGGACAGTGAAGGATGAT gave a PBM binding z-score of 1.02.

Sequence GTACCAAGGTGAATAGGGCGTTGATGAGTAGGCG yielded a PBM binding z-score of 0.194.

In turn, AGAATGATGTTATACGTAGATCAGGGAAGAAAGT had a PBM binding z-score of -0.0154.

Sequence CCTCGGAGGGCAACAGGAGGTCAGAGCTGCCAGA came in with a PBM binding z-score of 0.286.

For the sequence CCAGCCAGGTGAAAGGTAACTCAGTCTGGTACGC, the PBM binding z-score was -0.603.

As for CTAGAAAGGTCGTGCTCAGGTGAGTATACCAAAC, the PBM binding z-score stood at 0.32.

For the sequence ATATGTAGGTTACATCCGGGTCATTCAGGCTATG, the PBM binding z-score came out at 0.928.

As for CCTAGCAGGCCAATTTGGGTCACTCAAGGCTTGA, the PBM binding z-score was -0.55.

As for CCTGCTAGGTCATGGTCAGATAATCTACAGTATG, the PBM binding z-score is 0.0727.
